The record followed here is publication PMC7826789 (International Journal of Molecular Sciences, 2021).

This test concerns BRAF.
On to `COC(=O)c1c(-c2ccccc2)c2cc(OC)ccc2c(=O)n1Cc1ccccc1` [TPKI-97], for which the Kinases covered result is “BRAF”.
Consider `CN(C)CCN(C)C(=O)c1cc(-c2ccncc2)c(-c2ccc(Cl)c(O)c2)o1` [SB-710397], for which the Kinases covered result is reported as “BRAF”.
To `O=C(Nc1cccc(-c2nn3ncccc3c2-c2ccnc(Nc3cccnc3)n2)c1)c1c(F)cccc1F` [GSK312879] belongs “BRAF”; to `CN(C)CCOc1ccc(-c2nc(-c3ccc4c(c3)CC/C4=N\O)c(-c3ccncc3)[nH]2)cc1` [SB-590885], “BRAF”; to `CCCS(=O)(=O)Nc1ccc(F)c(-n2cc(-c3cncc(OC)c3)nn2)c1F` [BI00865461], “BRAF”.
